# Bioassay records: PubChem, National Center for Advancing Translational Sciences (NCATS)
# Only a selection was taken, and hits are over-represented in it overall.
# Marburg entry inh: Marburg virus entry inhibition; Marburg virus pseudotyped entry inhibition, cell reporter; Potency, µM (highest dose often 37.8 µM), without a hit: top-dose activity change, negative = inhibition, usual class: inhibitors; hit rate 1.8% among 300,000; AID 540276; calls by dose curve; tested in HEK293 cells; further: potency means the concentration at half of the fitted maximal effect; on the % scale 0 is the no-effect control and ±100 the full control effect
# VACV mCherry inh: inhibitors of vaccinia virus infection (mCherry reporter signal). Vaccinia virus mCherry reporter infection, fluorescence. Potency, µM (series often up to 36.5 µM), for inactives: top-dose activity change, negative = inhibition, actives largely listed as inhibitors. hit rate 0.63% among 310,000; calls by dose curve; tested in A549 cells; further: potency means the concentration at half of the fitted maximal effect; on the % scale 0 is the no-effect control and ±100 the full control effect; nearly all actives have a fitted effect of over 35% in size
# Shiga inhibitor: inhibitors of Shiga toxin in Vero cells. inhibition, % at 38.7 µM. Vero cells, Shiga toxin protein synthesis inhibition reporter. hit rate 9.2% among 290,000; in the data active means inhibition mostly above about 28%, no sharp cut-off; inactive means mostly below about 43%; further: 0% is about no effect
# Lassa entry inh: Lassa virus entry inhibition. Lassa virus pseudotype entry inhibition, cell reporter. Potency, µM (top dose mostly 37.9 µM), inactives show at the highest dose activity change, negative = inhibition, most hits filed as inhibitors. hit rate 1.2% among 300,000; calls by dose curve; tested in HEK293 cells; further: potency means the concentration at half of the fitted maximal effect; on the % scale 0 is the no-effect control and ±100 the full control effect; nearly all actives have a fitted effect of over 50% in size
# Cycloheximide cs: counter-screen for Shiga toxin inhibitors: cycloheximide protein synthesis inhibition | AID 2314 | max response, % | cell reporter, cycloheximide protein synthesis inhibition counterscreen | hit rate 12% among 300,000; in the data active means max response mostly above about 13%, no sharp cut-off; inactive means mostly below about 14%; further: read at 38.3 µM for the half of the compounds with a filed dose; 0% is about no effect
# Vaccinia Venus: vaccinia inhibition (Venus reporter). Potency, µM (titrated, usually from 36.5 µM), for the others: at the highest dose activity change, negative = inhibition, hits mostly inhibitors. hit rate 0.46% among 330,000. Vaccinia virus Venus reporter expression, fluorescence. AID 720580; calls by dose curve; tested in A549 cells; further: potency means the concentration at half of the fitted maximal effect; on the % scale 0 is the no-effect control and ±100 the full control effect; nearly all actives have a fitted effect of over 30% in size
# The depositor's hits bear a star; i = inactive; ? = inconclusive; . = not tested or not shown; [ ] = remark or other dose.
SMILES,Marburg entry inh,VACV mCherry inh,Shiga inhibitor,Lassa entry inh,Cycloheximide cs,Vaccinia Venus
Cc1cc2oc(=O)c(CC(=O)NCCc3ccccc3F)c(C)c2c2occ(C(C)(C)C)c12,9%[46.1 µM],-10%,.,10%[46.1 µM],.,1%
Cc1ccc(-c2noc(CN3C(C)CCCC3C)n2)cc1 (centres undefined),.,i,-1,.,22*,-8%
COc1ccc(OCC(O)CN2CCCCCC2)cc1 (centres undefined),7%,-4%,-5,12%[14.3 µM],-2,-5%
Cc1cc(C(=O)NCCC2=CCCCC2)ccc1[N+](=O)[O-],0%[46.1 µM],-17%,96*,?,49*,-13%
O=S(=O)(/N=C/c1c(O)ccc2ccccc12)c1ccccc1,?,-13%,18,9%,11*,-13%
COc1ccc(Cl)cc1NC(=O)c1noc2c1CCCC2,.,-6%,51*,.,19*,-5%
CSc1nnc(NC(=O)c2nc(S(=O)(=O)Cc3ccccc3)ncc2Cl)s1,?,-1%,68*,?,54*,-2%
CCOC(=O)N/N=C\c1ccc(C)s1,27%,.,68*,4%,29*,.
Brc1ccc(/C=N/Nc2nc3ccccc3o2)cc1,.,.,57*,.,41*,.
COc1ccc(/C=C\c2nc(=O)c3ccccc3o2)cc1,?,-23%,135*,?,60*,-25%
CCCCOC(=O)Nc1ccc(C)c(Cl)c1,-22%[46.1 µM],.,57*,?,33*,-15%
Cc1ccsc1/C=N/N=C1\C(=O)Nc2ccccc21,-1%,-2%,49*,12%,40*,-17%
CCCn1c(N/N=C(C)\C=C\c2ccccc2)nc2c1c(=O)[nH]c(=O)n2C,.,.,-17,.,-2,.
CC(C)CNC(=O)CCCc1ccccc1,1%,.,35*,?,43*,3%
COc1cc(CNC2CCCC2)cc(Cl)c1OCc1ccccc1Cl,10µM*,.,-15,?,-2,.
Oc1ccccc1/C=N/NP(=S)(c1ccccc1)c1ccccc1,5%[46.1 µM],-15%,23,2%,14,?
CC(C)C(NC(=O)c1cccs1)c1nnc(SCC(=O)Nc2nccs2)n1C (centres undefined),22%,.,-5,2%,-2,.
O=C(c1ccc2oc(CCCc3ccccc3)nc2c1)N1CCCCC1CO (centres undefined),11%,i,55*,12%,38*,-15%
c1ccc(N2CCN(c3ccccc3)C2c2cccnc2)cc1,6%,.,48*,0%,26*,-18%
CC(=O)Nc1nonc1-c1nnc(SCc2ccccc2)n1C,-1%[46.1 µM],1%,.,-2%[46.1 µM],.,-11%
O=C(Nc1ccc2c(c1)OCO2)c1cnc2n(c1=O)CCS2,19%,.,49*,-2%,29*,.
CC(OC(=O)C1CCC1)C(=O)Nc1cc(Cl)cc(Cl)c1 (centres undefined),0%,-10%,.,?,.,-6%
CCOc1cc(CNc2cccc3ccccc23)cc(Br)c1OCC(=O)NC(C)(C)C,?,-24%,-3,?,11,-11%
O=C1c2ccccc2NC(c2cccc(Cl)c2)N1N=C1CCCCCC1 (centres undefined),9%,.,52,11%,37*,.
Cc1cc(C)n(CCCNC(=O)c2cc(COc3ccc(C)c(C)c3)on2)n1,0%,-13%,-24,5%,4,-6%
SMILES,Marburg entry inh,VACV mCherry inh,Shiga inhibitor,Lassa entry inh,Cycloheximide cs,Vaccinia Venus
NC(=O)Nc1ccc(Cl)cc1,5%,-1%,17,-14%,-2,-1%
O=C(NCc1ccco1)c1cnn2cccnc12,0%[46.1 µM],i,-6,8%[46.1 µM],-2,-20%
O=C(N/N=C/c1ccccn1)c1ccc(Cl)c(Cl)c1,.,.,69*,.,44*,.
CC1CC(=O)Nc2ccccc2N1 (centres undefined),0%[46.1 µM],-18%,.,0%[46.1 µM],.,-11%
N=C1C=CC(=C(c2ccc(N)cc2)c2ccc(N)cc2)C=C1,4µM*,?,.,5µM*,.,?
CN(C)S(=O)(=O)c1ccc(Cl)c(NC(=O)CN2CCNC(=O)C2)c1,-5%[46.1 µM],-2%,-11,0%,12,-2%
CC(NC(=O)CNC(=S)N(Cc1cccs1)C1CCCC1)c1ccccc1 (centres undefined),?,-23%,-21,-20%[46.1 µM],3,-7%
Cn1c(CCC(=O)Nc2ccc(F)cc2)nc2cc(S(=O)(=O)N3CCOCC3)ccc21,-8%[46.1 µM],-5%,.,2%,.,6%
Cc1cc(C)c2c(N)c(C(=O)Nc3cccc(C)c3C)sc2n1,?,-4%,8,-12%[46.1 µM],12*,-24%
CC1=CC[C@@H](C)O[C@@]2(C1)C(=O)N(Cc1ccc(Br)cc1)c1ccccc12,14%[14.2 µM],.,.,?,.,.
CCN(CC)CCCNc1ccc2ncn3c4ccc(O)cc4c(=O)c1c23,?,0.89µM*,.,?,.,?
CC(C)(C)OC(=O)N1CCN(c2ccc(NC(=O)c3ccco3)cc2)CC1,-17%[46.1 µM],-9%,14,.,7,-9%
O=C(O)c1ccccc1C(=O)Nc1ccccc1,14%,.,-2,?,6,.
O=C(c1ccccc1)c1ccccc1N1C(=O)C=CC1=O,?,-20%,17,?,10,-19%
COC(=O)c1ccc(/C=N/OCC(=O)NC2CCCC(C)C2C)cc1 (centres undefined),-25%[46.1 µM],-7%,-9,?,-3,-21%
CC(=O)Nc1cccc(NC(=O)c2cc(C)on2)c1,18%,i,53*,15%,21*,-3%
COc1ccccc1OCc1nc(-c2cccc(C)c2)no1,?,-7%,.,8%[46.1 µM],.,-14%
Cc1nn(-c2ccccc2)c2c1N(CC(=O)N1CCN(c3ccc(Cl)cc3)CC1)C(=O)CS2,.,-1%,.,15%[46.1 µM],.,-9%
Fc1ccccc1N1CCN(C(c2cccs2)c2nnnn2CCc2ccccc2)CC1 (centres undefined),?,-13%,35,?,8,-25%
Nc1ccc(C(=O)N/N=C/c2cn(Cc3ccc(F)cc3)c3ccccc23)cc1,-20%[46.1 µM],-12%,107*,-22%[46.1 µM],33*,-13%
COC(=O)c1ccc(Cn2c(=O)cc(C)c3c(C)nn(C)c32)cc1,.,-10%,.,1%[46.1 µM],.,-8%
COC(=O)N1CCN(c2ccc(OC)cc2)CC1,14%,.,-19,4%,9.4*,.
COc1ccc(Cl)cc1NC(=O)CSC1=Nc2ccccc2C2=NC(CCC(=O)NCc3ccco3)C(=O)N12 (centres undefined),10%[46.1 µM],-2%,.,0%[46.1 µM],.,-10%
CS(=O)(=O)c1ccc(C(=O)OCC(=O)NCc2cccs2)cc1[N+](=O)[O-],?,?,.,?,.,-29%
Cc1ccc(C(=O)O/N=C2\CCCc3ccccc32)cc1,1%,.,62*,22%,18*,.
SMILES,Marburg entry inh,VACV mCherry inh,Shiga inhibitor,Lassa entry inh,Cycloheximide cs,Vaccinia Venus
CNC(=O)CSc1cnc2ccccc2n1,3%[46.1 µM],i,15,3%,-2,6%
CCCCOc1cccc(C2c3c(-c4cc(C)ccc4O)n[nH]c3C(=O)N2CCOC)c1 (centres undefined),?,-26%,.,?,.,-26%
Cc1ccc(C)c(NC(=O)Cn2c(SCC(=O)NCc3ccccc3)nc3ccccc32)c1,.,-20%,.,-18%[46.1 µM],.,-2%
CCN(CC)CCC[C@H](C)N=C(c1ccccc1)c1c(O)n(C)c(=O)n(C)c1=O,-2%,.,.,.,.,.
Cn1ccsc1=NC(=O)c1ccccc1F,?,-18%,41,-2%,16,0%
Cc1nc(-c2ccccn2)sc1C(=O)Nc1ccc(Cl)c(Cl)c1,11%,-10%,128*,4%,26*,-29%
